PubChem BioAssay (Tox21)
Records with an inconclusive call do not appear. Calls of active or inactive are those of the source. Calls come from the whole dose curve.

Test: qHTS assay to identify small molecule agonists of the progesterone receptor (PR) signaling pathway - cell viability counter screen (AID 1346799); note: nearly all actives have a fitted effect of over 45% in size
Settings: PR-UAS-bla HEK293T viability, CellTiter-Glo luminescence, 16 h; series mostly up to 92.4 µM; activity change, negative = cytotoxicity: at the top concentration
Excerpt: National Center for Advancing Translational Sciences [NCATS]
NIH Chemical Genomics Center [NCGC]
U.S. Environmental Protection Agency [EPA]
National Institutes of Environmental Health Sciences [NIEHS]
National Toxicology Program [NTP]
U.S. Food and Drug Administration [FDA]
Progesterone receptor (PR), a nuclear hormone receptor, plays an important role in development, metabolic homeostasis and reproduction. It is activated by the steroid hormone progesterone. Endocrine disrupting chemicals (EDCs) and their interactions with steroid hormone receptors like PR causes disruption of normal endocrine function. To identify the compounds that stimulate PR signaling, a PR-UAS-bla GripTite cell line i.e. PR-UAS-bla HEK293T (Invitrogen, Carlsbad, CA, USA) containing a beta-lactamase reporter gene under the control of an UAS response element was used to screen Tox21 10K compound library. The cytotoxicity of the Tox21 compound library against the PR-bla cell line was tested in parallel by measuring the cell viability using CellTiter-Glo assay in the same wells.
Tox21 Assay Protocol Summary:
PR-UAS-bla HEK293T cells were dispensed at 3,000 cells/5 uL of assay medium containing 2% charcoal stripped FBS per well into black wall/clear-bottom 1536-well plates using a Multidrop Combi (ThermoFisher Scientific, Waltham, MA) dispenser. After the assay plates were incubated at a 37C and 5% CO2 for 6 hr, 23 nL of compounds dissolved in DMSO, positive controls or DMSO only was transferred to the assay plate by a Pintool station (Kalypsys, San Diego, CA). The plates were incubated at 37C and 5% CO2 for 16 hr. Then 1 uL of LiveBLAzer B/G FRET substrate was added using a Flying Reagent Dispenser (FRD, Aurora Discovery, San Diego, CA), the plates were incubated at room temperature for 2 hours, and fluorescence intensity was measured by an Envision plate reader (PerkinElmer, Shelton, CT). For cell viability readout that measures cytotoxicity, 4 uL/well of CellTiter-Glo reagent was added into the assay plates using a FRD. After 30 min incubation at room temperature, the luminescence intensity in the plates was measured using a ViewLux (PerkinElmer) plate reader.
% is set by controls: 0 for no effect and ±100 for the full control effect; potency is the fitted concentration of half-maximal effect.

Row | SMILES | activity change, negative = cytotoxicity | Potency
1 | CCC(C)(C)CC | 12.2% (inactive) | –
2 | CCOC(=O)C1=C[C@]2(CC)CCCN3CCc4c(n1c1ccccc41)[C@@H]32 | 3.28% [at 42.5 µM] (inactive) | –
3 | O=S(=O)(Oc1ccc(Cl)cc1)c1ccccc1 | 3.6% (inactive) | –
4 | Nc1ccc(S(=O)(=O)Nc2ccccc2)cc1 | 2.53% [at 42.5 µM] (inactive) | –
5 | CCCCC1=NC2(CCCC2)C(=O)N1Cc1ccc(-c2ccccc2-c2nn[nH]n2)cc1 | -17.4% [at 42.5 µM] (inactive) | –
6 | COc1cc2nc(N3CCN(C(=O)C4COc5ccccc5O4)CC3)nc(N)c2cc1OC (stereo not given) | 31.6% [at 42.5 µM] (inactive) | –
7 | CC[N+]1(CC)CCC(=C(c2ccccc2)c2ccccc2)C1C (stereo not given) | -11.4% [at 42.5 µM] (inactive) | –
8 | CCCCCCCCCCCCCCCCCCOS(=O)(=O)O | – | 48.6 µM (active)
9 | CC(C)Nc1ccc(NC(C)C)c2c1C(=O)c1ccccc1C2=O | -23.3% [at 42.5 µM] (inactive) | –
10 | Cc1ncc(CO)c(C=O)c1O | -4.14% [at 42.5 µM] (inactive) | –
11 | O=C(NCCO[N+](=O)[O-])c1cccnc1 | -1.81% [at 42.5 µM] (inactive) | –
12 | O=C(Cl)c1cc(C(=O)Cl)cc(C(=O)Cl)c1 | -29.5% (inactive) | –
13 | C=CCOC(=O)CCC1CCCCC1 | -4.8% (inactive) | –
14 | CCOC(=O)C(O)c1ccccc1 (stereo not given) | 2.86% [at 42.5 µM] (inactive) | –
15 | CC(CC=O)c1ccccc1 (stereo not given) | -9.08% (inactive) | –
16 | OC(CN1CCC(Cc2ccc(F)cc2)CC1)c1ccc(Cl)cc1 (stereo not given) | -30.2% [at 42.5 µM] (inactive) | –
17 | COC(=O)c1ccc(I)cc1S(=O)(=O)NC(=O)Nc1nc(C)nc(OC)n1 | -6.15% (inactive) | –
18 | C[C@H](CCC(=O)O)[C@H]1CC[C@H]2[C@@H]3CC[C@@H]4C[C@H](O)CC[C@]4(C)[C@H]3C[C@H](O)[C@]12C | – | 54.6 µM (active)
19 | CCCC(=O)Nc1ccc(O)c(C(C)=O)c1 | 0% [at 42.5 µM] (inactive) | –
20 | C=C(C)C(=O)OCC | 1.02% (inactive) | –

Row | SMILES | activity change, negative = cytotoxicity | Potency
21 | O=C1OC(CN2CCOCC2)CN1/N=C/c1ccc([N+](=O)[O-])o1 (stereo not given) | 11.5% [at 42.5 µM] (inactive) | –
22 | CCC(=O)O[C@]1(C(=O)CCl)[C@@H](C)C[C@H]2[C@@H]3CCC4=CC(=O)C=C[C@]4(C)[C@@]3(F)[C@@H](O)C[C@@]21C | 38.6% [at 42.5 µM] (inactive) | –
23 | Brc1c2ccccc2c(Br)c2ccccc12 | 18.6% [at 8.39 µM] (inactive) | –
24 | NC(N)=NCCC[C@H](N)C(=O)O | -1.33% [at 8.39 µM] (inactive) | –
25 | O=C(O)c1nc(Cl)c(Cl)c(Cl)c1Cl | -4.28% (inactive) | –
26 | COc1ccc(C(=O)Nc2nc3ccccc3c(NCc3ccccc3)c2C#N)cc1 | -27.4% (inactive) | –
27 | NC(=O)C(c1ccccc1)(c1ccccc1)[C@@H]1CCN(CCc2ccc3c(c2)CCO3)C1 | 4.61% [at 42.5 µM] (inactive) | –
28 | CC(C)(CO)[N+](=O)[O-] | 2.28% (inactive) | –
29 | CCOC(=O)COC(=O)c1cc(Oc2ccc(C(F)(F)F)cc2Cl)ccc1[N+](=O)[O-] | 1.02% (inactive) | –
30 | O=C(O)C1(C(=O)O)CCC1.[NH2-].[NH2-].[Pt+2] | 13.7% [at 42.5 µM] (inactive) | –
31 | COc1cc(Cl)c(OC)cc1N | -26.8% (inactive) | –
32 | CC(=O)c1cccc([N+](=O)[O-])c1 | 7.63% (inactive) | –
33 | C[N+](C)(C)CCOC(=O)CCC(=O)OCC[N+](C)(C)C | 5.53% [at 42.5 µM] (inactive) | –
34 | COc1ccc(C(=O)N2CCN(CC(=O)N3CCOCC3)CC2)cc1 | -1.86% [at 42.5 µM] (inactive) | –
35 | O=C(O)c1ccc(-n2nc(-c3ccccc3O)nc2-c2ccccc2O)cc1 | 31.4% [at 42.5 µM] (inactive) | –
36 | CCCCCCCCCCO[C@@H]1O[C@H](CO)[C@@H](O)[C@H](O)[C@H]1O | 17.8% (inactive) | –
37 | CC[N+](C)(CC)CCOC(=O)C(O)(c1ccccc1)C1CCCCC1 (stereo not given) | -2.58% [at 42.5 µM] (inactive) | –
38 | CN(C)CCOC(c1ccccc1)c1ccc(Br)cc1 (stereo not given) | – | 16.8 µM (active)
39 | CC1=CC[C@H](C(C)C)C=C1 | -1.35% (inactive) | –
40 | O=[N+]([O-])c1ccc2[nH]ncc2c1 | 13.8% (inactive) | –
